We go through 17 compounds from ChEMBL document CHEMBL1961873, “Compounds: GSK PKIS; Assays: Nanosyn kinase panel” (2012).

The test system of test [1] is Proto-oncogene tyrosine-protein kinase receptor Ret (Homo sapiens), P07949 [Y791F]. As to conditions: at 1 µM.
Test [2] concerns the target Macrophage-stimulating protein receptor (Homo sapiens) (UniProt Q04912). The note with it: at 0.1 µM.
The target is the same in test [3]. As to conditions: at 1 µM.
Test [4] has as its target Proto-oncogene tyrosine-protein kinase ROS (Homo sapiens) (UniProt P08922). As to conditions: at 0.1 µM.
Test [5] has the same target. As to conditions: at 1 µM.
In test [6] the target is Proto-oncogene tyrosine-protein kinase Src (Homo sapiens) (UniProt P12931). As to conditions: at 0.1 µM.
The target is the same in test [7]. The note with it: at 1 µM.
The target in test [8] is Tyrosine-protein kinase Srms (Homo sapiens) (UniProt Q9H3Y6). The note with it: at 0.1 µM.
For test [9] the target is unchanged. The note with it: at 1 µM.
In test [10] the target is Tyrosine-protein kinase SYK (Homo sapiens) (UniProt P43405). As to conditions: at 0.1 µM.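 Further: reported percentages are mean inhibition values for SYK.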

The structures appear in SMILES notation.

Chain of Macrophage-stimulating protein receptor (Homo sapiens) (Q04912 25-304 limits assumed): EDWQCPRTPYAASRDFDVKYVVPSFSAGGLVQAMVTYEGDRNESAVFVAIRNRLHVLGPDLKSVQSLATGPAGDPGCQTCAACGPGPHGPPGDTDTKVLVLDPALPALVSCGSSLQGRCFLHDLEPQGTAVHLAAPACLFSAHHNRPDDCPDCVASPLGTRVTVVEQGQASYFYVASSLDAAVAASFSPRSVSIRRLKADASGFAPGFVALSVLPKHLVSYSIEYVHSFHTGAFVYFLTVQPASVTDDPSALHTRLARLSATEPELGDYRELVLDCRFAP
Chain of Macrophage-stimulating protein receptor (Homo sapiens) (Q04912 310-1400 limits assumed): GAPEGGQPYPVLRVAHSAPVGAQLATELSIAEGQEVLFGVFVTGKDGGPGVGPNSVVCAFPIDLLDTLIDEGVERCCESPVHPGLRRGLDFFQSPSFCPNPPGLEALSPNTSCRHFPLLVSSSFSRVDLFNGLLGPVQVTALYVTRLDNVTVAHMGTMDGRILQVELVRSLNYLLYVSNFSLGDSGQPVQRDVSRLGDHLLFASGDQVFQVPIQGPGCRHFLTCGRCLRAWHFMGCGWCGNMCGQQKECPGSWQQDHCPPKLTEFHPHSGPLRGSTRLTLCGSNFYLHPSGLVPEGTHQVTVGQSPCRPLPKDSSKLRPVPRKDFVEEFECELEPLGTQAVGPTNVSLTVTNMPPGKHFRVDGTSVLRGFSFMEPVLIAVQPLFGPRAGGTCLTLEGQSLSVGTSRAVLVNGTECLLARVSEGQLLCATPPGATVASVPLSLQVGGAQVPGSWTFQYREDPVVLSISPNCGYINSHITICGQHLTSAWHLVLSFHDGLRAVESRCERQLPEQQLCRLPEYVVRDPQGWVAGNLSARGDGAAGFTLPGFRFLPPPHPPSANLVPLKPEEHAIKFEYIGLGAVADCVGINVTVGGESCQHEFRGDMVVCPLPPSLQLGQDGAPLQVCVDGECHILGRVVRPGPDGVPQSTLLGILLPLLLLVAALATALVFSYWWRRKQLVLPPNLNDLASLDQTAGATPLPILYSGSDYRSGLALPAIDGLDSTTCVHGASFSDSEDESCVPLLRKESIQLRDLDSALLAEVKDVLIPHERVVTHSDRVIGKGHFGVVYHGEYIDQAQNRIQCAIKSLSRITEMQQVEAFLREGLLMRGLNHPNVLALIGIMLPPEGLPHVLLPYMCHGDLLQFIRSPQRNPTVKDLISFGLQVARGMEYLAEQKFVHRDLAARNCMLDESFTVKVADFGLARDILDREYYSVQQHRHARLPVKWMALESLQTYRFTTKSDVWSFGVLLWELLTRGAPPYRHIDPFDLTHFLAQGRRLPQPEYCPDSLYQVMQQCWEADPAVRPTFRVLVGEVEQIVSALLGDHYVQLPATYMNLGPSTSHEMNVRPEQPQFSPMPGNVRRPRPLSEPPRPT
Chain of Proto-oncogene tyrosine-protein kinase ROS (Homo sapiens) (P08922 whole entry): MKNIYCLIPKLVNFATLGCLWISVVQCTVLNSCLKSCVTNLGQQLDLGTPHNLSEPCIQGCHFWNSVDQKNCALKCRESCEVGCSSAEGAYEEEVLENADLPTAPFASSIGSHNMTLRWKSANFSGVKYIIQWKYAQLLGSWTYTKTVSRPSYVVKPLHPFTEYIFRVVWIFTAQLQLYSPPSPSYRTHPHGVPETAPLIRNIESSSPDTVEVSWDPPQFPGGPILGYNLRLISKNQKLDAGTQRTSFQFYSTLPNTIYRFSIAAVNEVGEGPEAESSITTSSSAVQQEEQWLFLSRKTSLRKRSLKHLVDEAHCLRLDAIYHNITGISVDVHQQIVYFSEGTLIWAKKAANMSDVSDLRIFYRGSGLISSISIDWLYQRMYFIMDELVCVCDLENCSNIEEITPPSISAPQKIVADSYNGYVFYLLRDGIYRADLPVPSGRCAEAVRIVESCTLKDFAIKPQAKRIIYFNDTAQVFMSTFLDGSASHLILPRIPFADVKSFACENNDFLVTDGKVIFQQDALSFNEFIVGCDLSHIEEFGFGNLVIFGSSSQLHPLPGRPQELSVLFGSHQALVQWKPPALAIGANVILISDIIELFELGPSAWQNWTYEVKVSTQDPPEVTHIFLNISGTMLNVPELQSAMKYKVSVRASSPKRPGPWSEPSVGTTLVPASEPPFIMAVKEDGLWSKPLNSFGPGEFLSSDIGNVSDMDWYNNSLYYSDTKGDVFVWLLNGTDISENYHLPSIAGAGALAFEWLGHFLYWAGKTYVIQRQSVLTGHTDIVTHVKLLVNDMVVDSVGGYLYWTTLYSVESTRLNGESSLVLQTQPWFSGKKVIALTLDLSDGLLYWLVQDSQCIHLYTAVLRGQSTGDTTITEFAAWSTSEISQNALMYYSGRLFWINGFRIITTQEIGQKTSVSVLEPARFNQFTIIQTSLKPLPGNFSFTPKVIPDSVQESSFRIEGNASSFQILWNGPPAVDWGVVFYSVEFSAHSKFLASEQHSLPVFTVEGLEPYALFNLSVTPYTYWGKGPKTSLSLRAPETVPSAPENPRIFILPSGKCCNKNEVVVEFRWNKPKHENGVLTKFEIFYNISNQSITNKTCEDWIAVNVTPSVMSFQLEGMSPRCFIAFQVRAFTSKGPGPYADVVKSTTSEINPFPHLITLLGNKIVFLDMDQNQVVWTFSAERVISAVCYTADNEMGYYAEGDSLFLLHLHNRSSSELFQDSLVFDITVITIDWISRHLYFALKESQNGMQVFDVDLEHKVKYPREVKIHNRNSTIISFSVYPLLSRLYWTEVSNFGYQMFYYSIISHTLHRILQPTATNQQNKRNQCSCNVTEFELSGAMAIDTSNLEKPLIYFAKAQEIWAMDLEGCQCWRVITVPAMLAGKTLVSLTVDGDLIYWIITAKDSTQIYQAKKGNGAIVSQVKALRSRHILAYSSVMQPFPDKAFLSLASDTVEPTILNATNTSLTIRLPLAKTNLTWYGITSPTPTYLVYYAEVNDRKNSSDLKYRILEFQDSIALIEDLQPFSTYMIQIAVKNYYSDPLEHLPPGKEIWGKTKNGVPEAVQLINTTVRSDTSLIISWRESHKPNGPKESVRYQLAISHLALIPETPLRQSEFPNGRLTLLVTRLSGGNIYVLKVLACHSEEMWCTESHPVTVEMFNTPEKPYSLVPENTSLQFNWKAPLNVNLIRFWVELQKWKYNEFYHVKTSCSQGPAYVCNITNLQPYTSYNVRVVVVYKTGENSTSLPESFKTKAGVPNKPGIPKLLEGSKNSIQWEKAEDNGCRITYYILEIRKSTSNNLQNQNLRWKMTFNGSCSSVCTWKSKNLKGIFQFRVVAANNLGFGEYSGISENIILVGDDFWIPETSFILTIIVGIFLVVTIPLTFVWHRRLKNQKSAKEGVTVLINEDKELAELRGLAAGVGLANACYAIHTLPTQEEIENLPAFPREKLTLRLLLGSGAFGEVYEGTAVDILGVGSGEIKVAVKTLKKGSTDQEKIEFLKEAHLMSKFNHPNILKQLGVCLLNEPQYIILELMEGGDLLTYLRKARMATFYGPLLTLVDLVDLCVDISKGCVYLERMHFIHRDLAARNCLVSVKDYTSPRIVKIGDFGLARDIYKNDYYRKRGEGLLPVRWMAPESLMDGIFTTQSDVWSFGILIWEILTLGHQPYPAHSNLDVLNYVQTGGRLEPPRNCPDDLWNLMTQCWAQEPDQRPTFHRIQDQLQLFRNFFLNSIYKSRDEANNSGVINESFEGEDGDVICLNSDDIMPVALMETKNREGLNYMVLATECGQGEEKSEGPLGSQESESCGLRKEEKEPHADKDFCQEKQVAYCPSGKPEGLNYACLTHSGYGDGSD
Chain of Tyrosine-protein kinase Srms (Homo sapiens) (Q9H3Y6 whole entry): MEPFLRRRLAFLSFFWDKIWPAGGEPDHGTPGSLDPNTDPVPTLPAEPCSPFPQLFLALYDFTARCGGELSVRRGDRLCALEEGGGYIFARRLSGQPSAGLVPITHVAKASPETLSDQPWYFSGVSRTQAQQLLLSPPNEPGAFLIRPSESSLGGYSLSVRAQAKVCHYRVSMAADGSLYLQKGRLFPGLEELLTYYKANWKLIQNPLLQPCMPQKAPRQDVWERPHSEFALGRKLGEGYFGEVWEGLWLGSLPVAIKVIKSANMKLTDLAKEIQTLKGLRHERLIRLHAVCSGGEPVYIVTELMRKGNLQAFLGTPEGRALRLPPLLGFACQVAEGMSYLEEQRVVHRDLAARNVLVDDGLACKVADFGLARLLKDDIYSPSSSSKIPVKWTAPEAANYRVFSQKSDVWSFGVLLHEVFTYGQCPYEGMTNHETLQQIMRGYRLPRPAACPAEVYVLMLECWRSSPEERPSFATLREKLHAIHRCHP
Chain of Proto-oncogene tyrosine-protein kinase Src (Homo sapiens) (P12931 2-536 limits assumed): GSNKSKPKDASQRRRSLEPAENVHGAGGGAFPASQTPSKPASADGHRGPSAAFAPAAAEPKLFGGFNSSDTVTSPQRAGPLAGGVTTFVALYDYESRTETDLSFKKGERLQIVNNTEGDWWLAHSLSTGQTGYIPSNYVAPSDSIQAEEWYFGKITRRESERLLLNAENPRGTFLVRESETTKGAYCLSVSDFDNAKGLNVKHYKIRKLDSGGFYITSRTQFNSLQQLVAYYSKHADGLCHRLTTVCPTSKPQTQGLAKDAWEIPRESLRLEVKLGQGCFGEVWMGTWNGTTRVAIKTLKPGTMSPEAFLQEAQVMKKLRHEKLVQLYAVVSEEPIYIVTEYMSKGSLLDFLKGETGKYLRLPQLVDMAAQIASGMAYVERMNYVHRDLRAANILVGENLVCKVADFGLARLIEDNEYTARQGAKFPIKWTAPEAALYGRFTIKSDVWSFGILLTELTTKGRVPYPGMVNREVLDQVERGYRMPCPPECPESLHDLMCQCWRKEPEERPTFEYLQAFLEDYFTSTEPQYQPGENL

With `Clc1ccc(CNc2nccc(-c3cnn4ncccc34)n2)cc1`, the inhibition in test [1] is 20.4%; in test [2] it was -1.7%; in test [3], 6.29%; in test [4], 0.86%; in [5] it was 6.59%; in test [6], 0.82%. For the same compound, the inhibition is 6.25% in test [7], 0.35% in [8], -1.1% in test [9] and 2.92% in [10].
In the case of `c1ccc(-c2n[nH]cc2-c2ccnc(-c3ccc(OCCN4CCOCC4)cc3)c2)nc1`, the inhibition is 12.9% in [1]; -5.76% in test [2]; 3.22% in test [3]; 7.93% in [4]; 11.1% in [5]; 1.88% in test [6]. Also, the inhibition in test [7] amounted to 4.39%; in test [8] it was 4.69%; in test [9], 3.57%; in [10], 11.6%.
`Nc1nccc(-c2c(-c3ccc(F)cc3)ncn2C2CCC(O)CC2)n1` (stereo not given): the inhibition in [1] worked out at 25.2%; in [2], 3.96%; in test [3], 13.3%; in [4] it was 28.6%; in test [5] it was 76.4%; in [6], 0.34%. In addition, the inhibition in test [7] is 18.3%; in [8], -0.15%; in test [9], 2.5%; in test [10] it was -1.99%.
For `C[C@@H](Oc1cc(-n2cnc3ccc(OCC4CCN(C)CC4)cc32)sc1C(N)=O)c1ccccc1Cl`, the inhibition in test [1] worked out at 20.1%; in test [2], 0.85%; in test [3] it was 13.1%; in test [4], 10.2%; in [5], 21.6%; in [6] it was 11.9%. For the same compound, the inhibition was 33.2% in test [7], -3.18% in test [8], -0.97% in test [9] and -0.18% in test [10].
Regarding `O=C1NC(=O)C(c2cccc(Cl)c2)=C1Nc1ccc(Cl)c(C(=O)O)c1`, the inhibition is 13.8% in test [1]; 5.57% in test [2]; 1.47% in test [3]; 2% in test [4]; 0.59% in test [5]; 8.46% in test [6]. In addition, the inhibition in [7] was 8.07%; in test [8], 0.43%; in test [9] it was 0.54%; in test [10], 1.85%.
Turning to `FC(F)(F)c1cccc(Nc2nccc(-c3cnn4nc(-c5ccccc5)ccc34)n2)c1`, the inhibition was 9% in test [1]; 3.97% in [2]; 1.8% in test [3]; 0.97% in test [4]; 9.02% in [5]; 5.04% in test [6]. The inhibition in test [7] was 8.31%; in test [8], -0.79%; in test [9], -0.77%; in test [10], -0.05%.
`Fc1ccc(-c2ncn(C3CCNCC3)c2-c2ccnc(Oc3ccc(Oc4ccccc4)cc3)n2)cc1`: the inhibition is 4.3% in [1]; 0.16% in [2]; 0.94% in test [3]; 12.1% in test [4]; 11% in test [5]; 10.9% in test [6]. Besides, the inhibition in [7] is 15.3%; in test [8], -1.67%; in test [9], -1.36%; in test [10] it was 0.87%.
For `COc1cc(Nc2ncc3c(C)nc(-c4cccc(Oc5ccccc5)c4)n3n2)cc(OC)c1OC`, the inhibition was 12.9% in test [1]; 2.03% in test [2]; 2.13% in test [3]; 13.1% in [4]; 14.7% in test [5]; -4.09% in [6]. Also, the inhibition in test [7] was 21.7%; in test [8], 0.72%; in test [9], -0.11%; in [10], 0.87%.
In the case of `O=C(Nc1n[nH]c2nc(-c3ccc(O)cc3)c(Br)cc12)C1CC1`, the inhibition is 36.3% in [1]; 2.95% in test [2]; 6.19% in test [3]; 5.89% in test [4]; 11.1% in [5]; -2.92% in test [6]. Moreover, the inhibition in [7] is 20.3%; in test [8], 2.23%; in test [9], 17%; in test [10] it was -6.1%.
Take `Cc1nnc(-c2ccc(C)c(-c3ccc(C(=O)NCc4ccc(Cl)cc4)cc3)c2)o1`: the inhibition in test [1] is 7.75%; in test [2] it was 1.1%; in test [3], 2.52%; in [4], 4.75%; in test [5] it was 7.75%; in test [6], -1.25%. In addition, the inhibition is 7.15% in test [7], -2.08% in test [8], -0.92% in test [9] and -5.79% in [10].
Take `Cc1ccc(NC(=O)c2ccoc2)cc1-c1ccc(C(=O)NCC2CC2)cc1`: the inhibition in test [1] was 4.03%; in [2], -2.83%; in test [3], -3.5%; in test [4], 0.21%; in test [5], -0.03%; in [6] it was 5.81%. The inhibition in [7] was 4.32%; in test [8], -1.74%; in test [9], -2.77%; in test [10], -1.35%.
On to `CS(=O)(=O)CCNCc1ccc(-c2ccc3ncnc(Nc4ccc(OCc5ccccc5)c(Br)c4)c3c2)o1`, for which the inhibition in test [1] came out at 15.1%; in test [2], 4.89%; in [3] it was 6.32%; in test [4] it was 4.46%; in [5], 10.1%; in [6], 6.71%. In addition, the inhibition in test [7] is 6.55%; in [8] it was -0.64%; in test [9], 2.32%; in test [10], -1.09%.
`O=C(NCC1CC1)c1ccc(-c2cccc(C(=O)NC3CC3)c2)cc1`: the inhibition in test [1] was 24.5%; in test [2] it was 4.01%; in test [3] it was 0%; in [4] it was 3.69%; in test [5], 6.33%; in test [6], 2.23%. For the same compound, the inhibition in test [7] was 7.22%; in test [8], -2.13%; in test [9] it was -0.43%; in test [10], -0.53%.
For the compound `CCc1nccc2c1nc(-c1nonc1N)n2CC`, the inhibition is 13.1% in test [1]; -3.47% in [2]; 4.96% in [3]; 3.74% in [4]; 5.33% in [5]; -0.62% in test [6]. Moreover, the inhibition is 10.1% in test [7], -1.58% in test [8], -3.49% in [9] and -1.01% in test [10].
Turning to `O=C(Nc1n[nH]c2cc(-c3ccccc3)ccc12)C1CC1`, the inhibition in test [1] was determined as 10.6%; in test [2] it was 3.18%; in test [3] it was 5.31%; in [4], 6.26%; in [5], 7.64%; in [6], 0.33%. Further, the inhibition in test [7] is 10.7%; in test [8], -0.84%; in test [9], 3.11%; in test [10] it was -3.33%.
Regarding `NS(=O)(=O)c1ccc(N/N=C2\C(=O)Nc3ccc(C(=O)NCCCn4ccnc4)cc32)cc1`, the inhibition in [1] is 59.8%; in test [2] it was -0.93%; in test [3], 7.24%; in test [4], 9.73%; in test [5], 13.2%; in [6], 9.31%. Also, the inhibition in test [7] was 27.1%; in test [8], -1.71%; in test [9], 1.02%; in test [10] it was -1.95%.
Consider `COc1ccc(C2=C(N3CCc4ccccc43)C(=O)NC2=O)cc1`, for which the inhibition was 9.39% in test [1]; 9.63% in test [2]; 6.83% in test [3]; 6.01% in test [4]; 9.68% in test [5]; -1.55% in test [6]. Further, the inhibition in test [7] is 10.8%; in [8], 7.78%; in [9] it was 14.7%; in test [10] it was -4.17%.

The term inhibition denotes the drop in the measured response relative to a control, in per cent.
